Measurements from PubChem BioAssay (NCATS).
Results filed as inconclusive are left out. The source made the active and inactive calls. Unless noted, calls come from the whole dose curve; as a rule, active = well fitted inhibition curve with a large enough effect; inconclusive = small, poorly fitted or top-dose-only effect; inactive = flat fitted curve, though single readings scatter.

How the values were obtained:
[1] = qHTS drug screen for cell cycle checkpoint inhibitors in PARPi-resistant BRCA-mutant ovarian cancer cell lines. (AID 1963452; calls by dose curve); details: PEO1/OlaR viability, CellTiter-Glo luminescence, 96 h, stronger effect = lower value
Method in brief: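 PEO1, PEO4 and PEO1/OlaR ovarian cancer cells, 600 per well, exposed 96 h at 37C to a dilution series. Viability read by CellTiter-Glo luminescence, normalized to DMSO and empty wells; activity summarized as Z-AUC.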

[2] = qHTS for identification of novel therapeutic agents for treatment of microphthalmiaassociated transcription factor (MiT) renal cell carcinoma (RCC) (AID 1963991); details: CellTiter-Glo, 48 h, stronger effect = lower value
Method in brief: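 Three TFE3-fusion RCC lines (UOK109, UOK124, UOK145), 500 cells/well in complete medium, were treated with MIPE 4.0 compounds for 48 hours at 37 C. Viability was by CellTiter-Glo luminescence, normalized to DMSO (100%) and empty wells (0%); curves fitted over 11 concentrations.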

[3] = qHTS profiling for inhibitors of Plasmodium falciparum proliferation (AID 504749); note: potency is the fitted concentration of half-maximal effect;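 for activity, negative = inhibition: 0% = DMSO vehicle and full inhibition = artemisinin control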; for all read-outs here: nearly all actives have a fitted effect of over 60% in size; details: P. falciparum in erythrocytes, SYBR Green DNA, 72 h; for activity, negative = inhibition: at 28.7 µM (top of the series)
Method in brief: (§1)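 Readout was DNA-dye fluorescence from lysed cultures, ex 485/em 535 nm. Parasitized red cells had grown 72 h with compound; data scaled between 0.29 uM artemisinin and DMSO wells and corrected using vehicle-only plates.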

[4] = tested on: 3D7; test: as above; details: P. falciparum in erythrocytes, SYBR Green DNA, 72 h; series mostly up to 28.7 µM
Method in brief: as §1

[5] = tested on: 7G8; test: as above; details: P. falciparum in erythrocytes, SYBR Green DNA, 72 h; series mostly up to 28.7 µM
Method in brief: as §1

[6] = tested on: AA1029; test: as above; details: P. falciparum in erythrocytes, SYBR Green DNA, 72 h; series mostly up to 28.7 µM
Method in brief: as §1

[7] = tested on: AS120; test: as above; details: P. falciparum in erythrocytes, SYBR Green DNA, 72 h; series mostly up to 28.7 µM
Method in brief: as §1

[8] = tested on: ATS189; test: as above; details: P. falciparum in erythrocytes, SYBR Green DNA, 72 h; series mostly up to 28.7 µM
Method in brief: as §1

[9] = tested on: ATS95; test: as above; details: P. falciparum in erythrocytes, SYBR Green DNA, 72 h; series mostly up to 28.7 µM
Method in brief: as §1

[10] = tested on: C2A; test: as above; details: P. falciparum in erythrocytes, SYBR Green DNA, 72 h; series mostly up to 28.7 µM
Method in brief: as §1

[11] = tested on: CP185; test: as above; details: P. falciparum in erythrocytes, SYBR Green DNA, 72 h; series mostly up to 28.7 µM
Method in brief: as §1

[12] = tested on: CP194; test: as above; details: P. falciparum in erythrocytes, SYBR Green DNA, 72 h; series mostly up to 28.7 µM
Method in brief: as §1

[13] = tested on: CP201; test: as above; details: P. falciparum in erythrocytes, SYBR Green DNA, 72 h; series mostly up to 28.7 µM
Method in brief: as §1

[14] = tested on: CP203; test: as above; details: P. falciparum in erythrocytes, SYBR Green DNA, 72 h; series mostly up to 28.7 µM
Method in brief: as §1

[15] = tested on: CP211; test: as above; details: P. falciparum in erythrocytes, SYBR Green DNA, 72 h; series mostly up to 28.7 µM
Method in brief: as §1

[16] = tested on: CP215; test: as above; details: P. falciparum in erythrocytes, SYBR Green DNA, 72 h; series mostly up to 28.7 µM
Method in brief: as §1

[17] = tested on: CP217; test: as above; details: P. falciparum in erythrocytes, SYBR Green DNA, 72 h; series mostly up to 28.7 µM
Method in brief: as §1

[18] = tested on: CP237; test: as above; details: P. falciparum in erythrocytes, SYBR Green DNA, 72 h; series mostly up to 28.7 µM
Method in brief: as §1

[19] = tested on: CP191; test: as above; details: P. falciparum in erythrocytes, SYBR Green DNA, 72 h; series mostly up to 28.7 µM
Method in brief: as §1

[20] = tested on: CP192; test: as above; details: P. falciparum in erythrocytes, SYBR Green DNA, 72 h; series mostly up to 28.7 µM
Method in brief: as §1

[21] = measured here: PEO1 parental Z-AUC
[22] = TFE3-RCC UOK109 viability, measured here: UOK109 Z-AUC
[23] = TFE3-RCC viability, measured here: UOK124 Z-AUC
[24] = TFE3-RCC viability, measured here: UOK145 Z-AUC

C[C@@H](NCCCc1cccc(C(F)(F)F)c1)c1cccc2ccccc12
inactive: Z-AUC [1] 0.769
active: Potency ([3]; parasite line B) 5620 nM | Potency [4] 11200 nM | Potency [5] 1120 nM | Potency [6] 6310 nM | Potency [7] 3980 nM | Potency [8] 7080 nM | Potency [9] 7080 nM | Potency [10] 8910 nM | Potency [11] 11200 nM | Potency [12] 13500 nM | Potency [13] 15100 nM | Potency [14] 10700 nM | Potency [15] 13500 nM | Potency [16] 10700 nM | Potency [17] 7940 nM | Potency [18] 3550 nM
1.16: z-score [2, 22]
0.348: z-score [2, 24]
0.404: Z-AUC ([1]; measured here: PEO4 Z-AUC)
0.808: z-score [2, 23]
0.263: Z-AUC [1, 21]

CNC1CCCN(c2c(F)cc3c(=O)c(C(=O)O)cn(C4CC4)c3c2OC)C1 (stereo unspecified)
1.15: Z-AUC [1, 21]
inactive: Z-AUC [1] 1.39 | activity, negative = inhibition ([3]; parasite line A) 5.3% | activity, negative = inhibition ([3]; parasite line B) 5% | Potency [4] | Potency [5] | Potency [6] | Potency [7] | Potency [8] | Potency [9] | Potency [10] | Potency [11] | Potency [19] | Potency [20] | Potency [12] | Potency [13] | Potency [14] | Potency [15] | Potency [16] | Potency [17] | Potency [18]
1.09: Z-AUC ([1]; measured here: PEO4 Z-AUC)

O=c1oc2c(O)c(O)cc3c(=O)oc4c(O)c(O)cc1c4c23
inactive: Z-AUC [1] 0.559 | Potency [6] | Potency [11] | Potency [19] | Potency [14]
0.754: Z-AUC [1, 21]
active: Potency [4] 1000 nM | Potency [5] 2820 nM | Potency [7] 1410 nM | Potency [18] 2000 nM
0.717: z-score [2, 24]
0.513: Z-AUC ([1]; measured here: PEO4 Z-AUC)
0.807: z-score [2, 23]
1.02: z-score [2, 22]

S=P(N1CC1)(N1CC1)N1CC1
inactive: Z-AUC [1] 0.79 | activity, negative = inhibition ([3]; parasite line A) -0.685% | activity, negative = inhibition ([3]; parasite line B) -0.221% | Potency [4] | Potency [5] | Potency [6] | Potency [7] | Potency [8] | Potency [9] | Potency [10] | Potency [11] | Potency [19] | Potency [20] | Potency [12] | Potency [13] | Potency [14] | Potency [15] | Potency [16] | Potency [17] | Potency [18]
1.59: Z-AUC ([1]; measured here: PEO4 Z-AUC)
1.48: Z-AUC [1, 21]

N=C(N)c1ccc(OCCCCCOc2ccc(C(=N)N)cc2)cc1
0.016: Z-AUC ([1]; measured here: PEO4 Z-AUC)
active: Potency ([3]; parasite line A) 1000 nM | Potency ([3]; parasite line B) 2240 nM | Potency [4] 1580 nM | Potency [5] 199 nM | Potency [6] 1000 nM | Potency [7] 891 nM | Potency [8] 1410 nM | Potency [9] 1120 nM | Potency [10] 1260 nM | Potency [11] 1120 nM | Potency [19] 398 nM | Potency [20] 1070 nM | Potency [12] 849 nM | Potency [13] 1690 nM | Potency [14] 953 nM | Potency [15] 849 nM | Potency [16] 1070 nM | Potency [17] 2240 nM | Potency [18] 251 nM
inactive: Z-AUC [1] 0.0445
-0.0701: Z-AUC [1, 21]

CCc1cc(C(N)=S)ccn1
-0.0543: Z-AUC [1, 21]
-0.17: Z-AUC ([1]; measured here: PEO4 Z-AUC)
inactive: Z-AUC [1] 0.368 | activity, negative = inhibition ([3]; parasite line A) -0.167% | activity, negative = inhibition ([3]; parasite line B) 3.61% | Potency [4] | Potency [5] | Potency [6] | Potency [7] | Potency [8] | Potency [9] | Potency [10] | Potency [11] | Potency [19] | Potency [20] | Potency [12] | Potency [14] | Potency [15] | Potency [16] | Potency [17] | Potency [18]

CC(N)C12CC3CC(CC(C3)C1)C2 (stereo unspecified)
active: Potency [14] 12000 nM | Potency [18] 5620 nM
0.503: z-score [2, 24]
0.00344: z-score [2, 22]
0.571: Z-AUC [1, 21]
0.654: z-score [2, 23]
inactive: Z-AUC [1] 0.887 | activity, negative = inhibition ([3]; parasite line A) 7.36% | activity, negative = inhibition ([3]; parasite line B) -12% | Potency [10] | Potency [19] | Potency [13] | Potency [17]
0.722: Z-AUC ([1]; measured here: PEO4 Z-AUC)

CCOC(=O)c1ccc(C#Cc2ccc3c(c2)C(C)(C)CCS3)nc1
0.0993: z-score [2, 24]
0.696: z-score [2, 23]
1.62: Z-AUC [1, 21]
1.15: Z-AUC ([1]; measured here: PEO4 Z-AUC)
inactive: Z-AUC [1] 1.4 | activity, negative = inhibition ([3]; parasite line B) -14.4% | Potency [4] | Potency [6] | Potency [7] | Potency [9] | Potency [20] | Potency [12] | Potency [13] | Potency [14] | Potency [16] | Potency [17] | Potency [18]
0.0377: z-score [2, 22]
active: Potency [5] 12600 nM

CC[C@H](C)C(=O)O[C@H]1C[C@@H](C)C=C2C=C[C@H](C)[C@H](CC[C@@H]3C[C@@H](O)CC(=O)O3)[C@H]21
inactive: Z-AUC [1] 1 | activity, negative = inhibition ([3]; parasite line A) -2.1% | activity, negative = inhibition ([3]; parasite line B) -31.4% | Potency [4] | Potency [5] | Potency [6] | Potency [7] | Potency [8] | Potency [9] | Potency [10] | Potency [11] | Potency [19] | Potency [20] | Potency [12] | Potency [13] | Potency [14] | Potency [15] | Potency [17] | Potency [18]
1.47: Z-AUC [1, 21]
1.3: Z-AUC ([1]; measured here: PEO4 Z-AUC)

Nc1nc(N)c2nc(CNc3ccc(C(=O)NC(CCC(=O)O)C(=O)O)cc3)cnc2n1 (stereo unspecified)
1.1: Z-AUC ([1]; measured here: PEO4 Z-AUC)
0.192: Z-AUC [1, 21]
inactive: Z-AUC [1] 0.0258 | activity, negative = inhibition ([3]; parasite line A) 3.54% | activity, negative = inhibition ([3]; parasite line B) -5.01% | Potency [4] | Potency [5] | Potency [6] | Potency [7] | Potency [8] | Potency [9] | Potency [10] | Potency [11] | Potency [19] | Potency [20] | Potency [12] | Potency [13] | Potency [14] | Potency [15] | Potency [16] | Potency [17] | Potency [18]

O=c1cc(O)c(Cl)c[nH]1
inactive: Z-AUC [1] 1.39 | activity, negative = inhibition ([3]; parasite line A) -6.01% | activity, negative = inhibition ([3]; parasite line B) 8.72% | Potency [4] | Potency [5] | Potency [6] | Potency [7] | Potency [8] | Potency [9] | Potency [10] | Potency [11] | Potency [19] | Potency [20] | Potency [12] | Potency [13] | Potency [14] | Potency [15] | Potency [16] | Potency [17] | Potency [18]
1.19: Z-AUC [1, 21]
1.11: Z-AUC ([1]; measured here: PEO4 Z-AUC)
